Pf Dd2 inh: qHTS Primary assay for Inhibitors of Plasmodium falciparum Dd2 growth in vitro; P. falciparum Dd2 growth, SYBR Green, 72 h; Potency, µM (series often up to 28.9 µM), actives largely listed as inhibitors; actives 4.3% (n = 120,000); AID 1347417, 2020; active means well fitted inhibition curve with a large enough effect; further: nearly all actives have a fitted effect of over 65% in size
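Readout: SYBR Green fluorescence, 485 nm excitation, 535 nm emission, after ~16 h lysis at 37C. Before that, Dd2-infected red cells (2.5% hematocrit) grew 72 h with compound, 29 uM top final concentration.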
A number is an active result; 0 = inactive; ! = not confirmed by another sample; [ ] = dose if it differs, or a comment. The entries come from a sample that favours hits as a whole.

SMILES | Pf Dd2 inh
COc1ccccc1OC1(C(=O)O)CCN(C(=O)CCC2CC2)CC1 | 0
Cc1oc2ccn(Cc3ccc(F)cc3)c(=O)c2c1C(=O)NC1CCCCCC1 | 0
CN1C[C@@H](CO)[C@H](NC(=O)c2ccccc2)C1 | 0
O=C(Nc1ccccc1)N1CCC(Oc2ccccc2)C1 (stereo not given) | 0
CN(C)[C@@H]1CN(Cc2ccc3[nH]ccc3c2)CC[C@@H]1CNC(=O)C1CC1 | 0
COCCN1C[C@H]2CN(Cc3ncc[nH]3)CCN2C1=O | 0
Cc1cc(C(=O)N[C@H](c2ccccn2)C2CC(O)C2)c2c(C)noc2n1 (stereo not given in full) | 0
Cc1cn2nc(C(=O)N3CCCC3)cc2c(N(C)Cc2ccccc2)n1 | 0
CCn1c(=O)n(CC)c2cc(N3CCCCC3)c(NC(=O)Nc3ccccc3C(F)(F)F)cc21 | 10µM
Cc1ccc2c(c1)N(CC(=O)N1[C@@H]3CC[C@H]1CNC(=O)C3)C(=O)CO2 | 0
COC(=O)[C@H](NC(=O)[C@@]1(O)C[C@@H](O)[C@H](O)[C@@H](NC(=O)Nc2ccc(C(C)=O)cc2)C1)C(C)C | 0
CC(c1ccc(-c2ccc(N(C)C)nn2)cc1)N(C)C (stereo not given) | 0
c1ccc(CCN2CCNc3cc(NCCN4CCOCC4)ncc3C2)cc1 | 0
N#Cc1ccc(C(=O)N2CCCCCCNC(=O)[C@@H]3C[C@@H](c4nc(Cc5ccccc5)no4)C[C@@H]32)cc1 | 11µM
COc1ccccc1C(=O)NC[C@H]1COCc2nc3cc(C)ccc3n21 | 0
COCCOc1cc(=O)n2c(c1C(=O)NC1CCC1)CCOCC2 | 0
COc1ccccc1NC(=O)Cn1c(-c2ccccc2)nc(C)cc1=O | 0
CNC(=O)c1ccc(Cn2ccn3nc4c(c3c2=O)CCCC4)cc1 | 0
COc1cccc(CN2C[C@@H](F)[C@@H](OCc3nc4ccccc4o3)C2)n1 | 0
CC1Oc2ccc(NC(=O)c3ccccc3F)cc2CN(Cc2ccccc2F)C1=O (stereo not given) | 0
COc1ccc(CCc2nc3nccc(-c4ccncc4)n3n2)cc1OC | 0
COc1ccc(C)cc1NC(=O)C(=O)NCC1(c2ccccc2)CCCC1 | 0
CCc1noc(CC2CCOC3(CCN(S(=O)(=O)c4ccccc4Cl)CC3)C2)n1 (stereo not given) | 0
COc1ccc(C(=O)NC2CCN(c3cc(-c4ccccc4)[nH]n3)C2)c(OC)c1 (stereo not given) | 4.47µM
CN(Cc1ccccc1)C(=O)[C@@H]1Cc2nc[nH]c2CN1C(=O)CCC(=O)O | 0
SMILES | Pf Dd2 inh
COc1ccc(N2Cc3c(NCc4ccc5c(c4)OCO5)ncnc3N(C)CC2=O)cc1 | 0
Cc1ccn(CCCNc2cc(C(C)C)ncn2)n1 | 0
Cc1ccc(C(=O)NC2CCN(c3cc(-c4ccc(F)cc4)[nH]n3)C2)cc1C (stereo not given) | 12.6µM
O=C(Cc1cccc(F)c1)N1CCn2c(nnc2[C@@H]2C[C@@H](O)CN2Cc2ccccc2)C1 | 0
CCOc1ccc(C(=O)Nc2cccc(-c3nnc4n3CCCC4)c2)cc1 | 1.6µM
COc1ccc(-c2cc(N3CCCC(NC(=O)c4cc(C)ccc4C)C3)n[nH]2)cc1 (stereo not given) | 0
Cc1ccc(C)c(N2CCN(CCCNC(=O)c3cnn(-c4ccc(F)cc4)c3C3CCN(C(=O)OC(C)(C)C)CC3)CC2)c1 | 1.26µM
COc1cc2c(cc1OC1CCCC1)NC(=O)C21CCN(Cc2ccncc2)CC1 | 0
COc1ccc(Nc2cc3c(cn2)CN(CCc2ccccc2)CCN3)cn1 | 0
COc1cccc(-c2cnc3[nH]cc(CC(=O)N4CCN(C)CC4)c3c2)c1 | 0
CSc1ccc(C2c3[nH]c4ccccc4c3CCN2C(=O)CCc2ccccc2)cc1 (stereo not given) | 0
CN1C[C@@H](NC(=O)Nc2ccccc2)C[C@H]1c1nc(-c2ccc(Cl)cc2)no1 | 0
Cc1cc(C)cc(NC(=O)C2CCN(C(=O)c3nnn4cc(C)[nH]c(=O)c34)CC2)c1 | 0
COc1cc2c(cc1CCc1ccccc1)N(C(=O)c1ccn(C)n1)CC21CCN(C(C)=O)CC1 | 10µM
CCOc1ccccc1NC(=O)N1CCC(Oc2ncccc2C(=O)N2CCCCC2)C1 (stereo not given) | 0
CN(C)C(=O)CN1C(=O)CO[C@H](c2ccc(NC(=O)c3ccccc3)cc2)[C@H]1CO | 0
O=C(Cn1nc2c(cc1=O)CCCC2)N[C@@H](Cc1ccccc1)C(=O)O | 0
Cc1nccn1Cc1nnc(C2CCCN(S(=O)(=O)C3CC3)C2)n1C (stereo not given) | 0
Cc1nc(-c2ccco2)cc([C@H]2CN3CC[C@H]2C[C@@H]3CNC(=O)c2cccs2)n1 | 8.9µM
COCC(=O)NC1CCC12CCN(C(=O)Cc1c[nH]c3ccccc13)CC2 (stereo not given) | 0
CCN1C(=O)C2(CCN(C(=O)N(C)C)CC2)c2ccccc21 | 0
Cc1cn2nc(C(=O)Nc3ccccc3F)cc2c(N(C)Cc2ccccc2)n1 | 7.94µM
O=S(=O)(NC[C@H]1C[C@@H]2CCN1C[C@@H]2CN1CCc2ccccc21)c1ccc(Cl)cc1 | 0
COc1ccc(CCc2nc3nccc(-c4ccc(OC)c(OC)c4)n3n2)cc1 | 13µM
